Rows were chosen to be rich in hits. Some 3.7% of all compounds tested hit in one or more screens of this group.
Nrf2 ARE act: qHTS of Nrf2 Activators; AREc32 ARE-luciferase reporter (MCF7-derived line), luminescence, 24 h; Potency, µM (highest dose often 46.1 µM), actives largely listed as activators; actives 0.31% (n = 410,000); AID 624171, 2012; note: nearly all actives have a fitted effect of over 65% in size
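Luminescent ARE reporter assay in AREc32_Fluc cells: overnight plating at 37 deg C, 24 hr compound incubation, Steady-Glo added, 30 min RT before reading.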
ClpP mod: qHTS Assay for Activators of ClpP. ATP-dependent Clp protease proteolytic subunit (Bacillus subtilis (strain 168)), P80244. Potency, µM (top dose mostly 57.5 µM). purified B. subtilis ClpP, FRET peptide cleavage, 20 min. AID 651965, 2013. actives 1.9% (n = 340,000); active = well fitted falling curve with a large enough effect; inconclusive = small, poorly fitted or top-dose-only effect; inactive = no such curve, though single readings can be large or run the other way; note: the source files actives as falling curves though it sought activators and does not explain the sign; nearly all actives have a fitted effect of over 65% in size
Target sequence (P80244 whole entry, looked up): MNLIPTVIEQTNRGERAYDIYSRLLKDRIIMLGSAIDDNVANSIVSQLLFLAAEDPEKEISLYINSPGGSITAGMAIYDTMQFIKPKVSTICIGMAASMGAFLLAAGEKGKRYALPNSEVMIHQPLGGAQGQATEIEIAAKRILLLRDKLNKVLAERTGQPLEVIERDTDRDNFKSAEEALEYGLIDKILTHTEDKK
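Purified B. subtilis ClpP, 10 microg/mL final in Tris/HCl pH8 with KCl, BSA, glycerol and Tween-20, cleaved an Abz/nitrotyrosine-quenched decapeptide. Fluorescence (ex 320, em 430) was read at 0 and 20 min at room temperature. Delta was normalized to 5.8 microM ADEP and DMSO/no-enzyme controls.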
Nrf2 inh: Nrf2 qHTS screen for inhibitors. AID 504444, 2011. Potency, µM (titrated, usually from 46 µM), actives largely listed as inhibitors. A549 ARE-Fluc reporter, luciferase luminescence, 18-24 h. actives 2.1% (n = 360,000); note: nearly all actives have a fitted effect of over 60% in size
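A549 ARE_Fluc cells (5000/well, 5% FBS OPTI-MEM) pre-incubated 2 h, then treated with compounds 18-24 h at 37C/5% CO2 in concentration-response. CellTiter-Fluor viability read first; BugLite luciferase luminescence after 15 min at room temperature gives Nrf2 activity.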
A549 viability: Nrf2 qHTS screen for inhibitors: counterscreen for cytotoxicity; Potency, µM (titrated, usually from 46 µM), actives largely listed as inhibitors; actives 0.16% (n = 390,000); A549 ARE-Fluc cells, CellTiter-Fluor viability, 18-24 h
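Cytotoxicity counterscreen: CellTiter-Fluor fluorescence was measured in A549 ARE_Fluc cells after 18-24 h of compound exposure in a concentration series. The subsequent BugLite luminescent read reports ARE-luciferase activity.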
IL-2 act: qHTS of IL-2 Activators | IL-2 activation reporter assay, cell-based qHTS; stimulated with anti-CD3/CD4/CD28 beads; in transgenic mouse T cells | activation, % (series mostly up to about 46 µM) | actives 0.065% (n = 360,000); in the data active = activation above about 50%; inconclusive = mostly about 30% to 49%
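First, unstimulated transgenic mouse T cells were exposed to compound for 60 min. Next, anti-CD3/anti-CD4-coated beads with anti-CD28 were added. Finally, after 18 h at 37 degrees C, EGFP and DsRed were imaged.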
miR-21 act: qHTS Assay for Modulators of miRNAs and/orActivators of miR-21. Potency, µM (doses to about 38.3 µM), usual class: activators. AID 2288, 2010. HeLa miR-21 FLuc reporter, luciferase, 48 h. 340,000 tested, under 10 active;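 note: miR-21 action dims this reporter so a rising signal means less miR-21 action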
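Luminescence from a firefly luciferase reporter carrying a miR-21 binding site downstream, stably expressed under a CMV promoter in HeLa cells that make miR-21 endogenously, reports miRNA modulation after 48 h compound exposure up to approximately 40uM final.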
ClpP inh valid: qHTS Assay for Activators of ClpP: Hit Validation of Inhibitors; Potency, µM (highest dose often 57.5 µM), usual class: inhibitors; purified B. subtilis ClpP, FRET-FV substrate cleavage, 20 min; shares compounds with ClpP mod; actives 40% (n = 470); AID 743245, 2014; note: nearly all actives have a fitted effect of over 70% in size
Of the large screens only hits and unclear results are named; the others gave an inactive call (follow-up assays come after a bar, where shown). Unless noted, calls come from the whole dose curve; as a rule, active = well fitted curve in the direction sought with a large enough effect; inconclusive = small, poorly fitted or top-dose-only effect, or another doubt; inactive = no such curve, though single readings can be large; an effect the other way counts as inactive or inconclusive.

CCc1ccc(CNCc2c(C(=O)O)c(C)n(Cc3c(F)cccc3Cl)c2C)cc1	none (no result: IL-2 act)
Cc1ccc(-c2nnc(-c3ccccc3S(=O)(=O)Cc3ccc(Cl)cc3)o2)cc1	none (no result: Nrf2 inh) | ClpP inh valid 14µM
CCCCNC(=O)C1CCC(Cn2c(=O)c3sccc3n(CC(=O)N3CCCC3)c2=O)CC1 (stereo unspecified)	Nrf2 inh inconclusive (no result: IL-2 act)
COc1ccc(-c2cc(C(=O)NCCc3ccccc3)c3c(-c4ccccc4)[nH]nc3n2)cc1OC	none (no result: IL-2 act) | ClpP inh valid 24.3µM
Cc1c(C(=O)N2CCOCC2)sc2ncn(CC(=O)N3CCC(C)CC3)c(=O)c12	ClpP mod 3.16µM | ClpP inh valid inactive
O=C(NCCCN1CCCC1=O)C1CCN(S(=O)(=O)N2CCOCC2)CC1	ClpP mod 10µM | ClpP inh valid inactive
Cc1ccc(C(=O)Nc2ccc(-c3nc4ccccc4s3)c(O)c2)c(C)c1	none (no result: Nrf2 inh, IL-2 act)
CCC(=O)Nc1cc2nn(-c3ccc(C)cc3)nc2cc1C	Nrf2 inh inconclusive
COc1ccc(-c2nc3ccccc3s2)cc1NC(=O)c1cccc(F)c1	none (no result: Nrf2 inh, IL-2 act) | ClpP inh valid inconclusive
CCOc1ccc(N(C(=O)CNC(=O)c2ccco2)C(C(=O)NC2CCCC2)c2ccco2)cc1 (stereo unspecified)	ClpP mod 3.2µM | ClpP inh valid inactive
Nc1c(C(=O)Nc2ccc(Cl)cc2F)sc2nc(-c3cccs3)ccc12	A549 viability inconclusive (no result: IL-2 act)
CCOc1ccc(NC(=O)c2ccc(-c3csc(C)n3)cc2)cc1	Nrf2 inh inconclusive
O=C(NC(=S)Nc1cccc(S(=O)(=O)NC2=NCCC2)c1)c1cc(-c2ccco2)nc2ccccc12	Nrf2 inh inconclusive (no result: ClpP mod)
COc1ccc(-c2[nH]c(-c3ccc4c(c3)OCO4)nc2-c2ccccc2)cc1	ClpP mod 2.51µM, Nrf2 inh 20.6µM, A549 viability inconclusive | ClpP inh valid 24.3µM
COCCCn1c(C(=O)NCCN2CCOCC2)cc2c(=O)n3cccc(C)c3nc21	ClpP mod 3.16µM | ClpP inh valid 24.3µM
CN(C)c1cccc(C(=O)Nc2ccc(-c3nc4ccccc4s3)cc2)c1	ClpP mod 3.5µM (no result: Nrf2 inh, IL-2 act) | ClpP inh valid inactive
Nc1c(C(=O)Nc2cccc(Cl)c2Cl)sc2nc(-c3cccnc3)ccc12	ClpP mod 4µM | ClpP inh valid inactive
O=S(=O)(Cc1ccc(Cl)cc1)c1ccccc1-c1nnc(-c2ccc(Cl)cc2)o1	Nrf2 inh inconclusive | ClpP inh valid 27µM
COc1ccc(-n2c(C)nc3c(cnn3-c3ccc(Cl)cc3)c2=O)cc1	Nrf2 inh inconclusive
Cc1cc(N2CCOCC2)nc2ccc(NC(=O)CCC(=O)N3CCCCC3)cc12	ClpP mod 7.1µM | ClpP inh valid 24µM
Cc1nc2ccccn2c1C(=O)Nc1ccc2c(c1)OCCO2	ClpP mod inconclusive, Nrf2 inh inconclusive | ClpP inh valid inactive
O=C(O)Cc1cc(F)c(S(=O)(=O)N2CCN(S(=O)(=O)c3ccc4c(c3)OCCO4)CC2)cc1F	none (no result: Nrf2 ARE act, ClpP mod, IL-2 act, miR-21 act)
CC(=O)Nc1ccc(-c2cc(-c3ccc(NC(C)=O)cc3)nc(-c3ccccc3)n2)cc1	ClpP mod 7.9µM, Nrf2 inh inconclusive | ClpP inh valid 24µM
O=C1Nc2ccc(F)cc2C12Nc1ccccc1-c1nnc(SCc3ccccc3F)nc1O2 (stereo unspecified)	none | ClpP inh valid inactive
CN1CCN(c2nc(-c3ccco3)cc(C(F)(F)F)n2)CC1	none (no result: Nrf2 inh)
COc1ccc(NS(=O)(=O)c2ccc(C)c(C(=O)O)c2)cc1	none
Cc1ccc(NC(=O)Cn2c(=O)n(CCC(C)C)c(=O)c3cccnc32)cc1C	none (no result: IL-2 act) | ClpP inh valid inactive
O=C(NC1CCCCC1)c1ccc2c(c1)sc1nc(-c3ccc(F)cc3)cn12	ClpP mod 10µM (no result: IL-2 act) | ClpP inh valid inactive
Cc1ccc(NC(=O)N2CCN(C)c3ncccc32)cc1C	none (no result: IL-2 act)
O=C(N/N=C/c1sc(N2CCOCC2)nc1-c1ccccc1)c1ccccc1Cl	none (no result: ClpP mod)
O=C(Cc1cccs1)Nc1ccc(-c2nnc(-c3ccccc3)o2)cc1	ClpP mod 8.91µM (no result: miR-21 act) | ClpP inh valid 12.2µM
COc1ccc(OC)c(NCc2nnc(-c3ccccc3)o2)c1	none (no result: ClpP mod)
CC(Nc1nc(N2CCN(S(C)(=O)=O)CC2)nc2ccccc12)c1ccccc1 (stereo unspecified)	ClpP mod 4µM | ClpP inh valid 24µM
CC(=O)Nc1ccc2nc(-c3ccccc3)cn2c1	ClpP mod 3.5µM, Nrf2 inh inconclusive | ClpP inh valid 22µM
COc1ccc(-c2ccc(-c3nnc(Cc4ccc(OC)c(OC)c4)o3)cc2)cc1	ClpP mod 2µM, Nrf2 inh inconclusive | ClpP inh valid inconclusive
CC1Cc2ccccc2N1c1nc(C2CC2)nc2c1nnn2Cc1ccccc1 (stereo unspecified)	ClpP mod 7.1µM | ClpP inh valid 27µM
COc1ccc2cc3cc(C(=O)Nc4ccccc4C)oc3nc2c1	none (no result: IL-2 act) | ClpP inh valid 15.3µM
O=c1n(Cc2ccc(Cl)cc2)c2sc3c(c2c2ncnn12)CCCC3	ClpP mod 2.8µM (no result: Nrf2 inh) | ClpP inh valid inactive
CCOC(=O)N1CCC(Nc2nc3ccccc3n3nnnc23)CC1	ClpP mod 25.1µM, Nrf2 inh inconclusive | ClpP inh valid 19.3µM
O=C(Nc1nnc(-c2ccncc2)s1)C1CCCO1 (stereo unspecified)	ClpP mod 6.31µM, Nrf2 inh inconclusive | ClpP inh valid 12.2µM
Cc1ccc(S(=O)(=O)c2cn(Cc3ccccc3)c3cc(N4CCCC4)c(F)cc3c2=O)cc1	ClpP mod inconclusive (no result: IL-2 act)
Cc1nc2cc(-c3ccccc3)nn2c(C)c1CCC(=O)NCc1cccc(Cl)c1	Nrf2 inh inconclusive (no result: IL-2 act)
COC(=O)CN1CCN(C(=O)c2ccc(F)cc2)c2ccccc2C1	none | ClpP inh valid inactive
O=S(=O)(Nc1cccc(-c2cn3cccnc3n2)c1)c1ccc(Cl)cc1	ClpP mod 7.1µM | ClpP inh valid 24µM
Cc1cc2c(s1)c1cnn(Cc3ccc(C)c(F)c3)c(=O)c1n2C	none (no result: Nrf2 ARE act, ClpP mod, IL-2 act, miR-21 act)
O=C(NCc1ccccc1Cl)c1ccc(NC(=O)c2nsc3ccccc23)cc1	ClpP mod inconclusive (no result: Nrf2 inh, IL-2 act)
O=S(=O)(Cc1ccccc1)c1ccccc1-c1nnc(-c2ccccc2)o1	none (no result: Nrf2 inh)
CCCCn1c(SCC(=O)Nc2ccc3c(c2)OCCO3)nnc1C(CC)N(C)C (stereo unspecified)	Nrf2 inh inconclusive (no result: miR-21 act)

Screening data: PubChem BioAssay, National Center for Advancing Translational Sciences (NCATS)
